The nature of experiment [1]: A CellTox Green Cytotoxicity Assay to monitor cytotoxicity in HepG2 cells - 0 hour (AID 1224882). Further: nearly all actives have a fitted effect of over 35% in size. Further: potency means the concentration at half of the fitted maximal effect. The gist of the method: (§1)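 Continuous culture of HepG2 cells with a membrane-impermeant DNA dye; rising fluorescence marks dead cells. Compound exposure lasted up to 40 h at 37 C, with reads every 8 h from 0 h.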
The nature of experiment [2]: A CellTox Green Cytotoxicity Assay to monitor cytotoxicity in HepG2 cells - 32 hour (AID 1224883). Further: nearly all actives have a fitted effect of over 50% in size. Further: potency means the concentration at half of the fitted maximal effect. Put shortly: as §1
Experiment [3] can be described thus: A CellTox Green Cytotoxicity Assay to monitor cytotoxicity in HEK293 cells - 8 hour (AID 1224884). Further: nearly all actives have a fitted effect of over 35% in size. Further: potency means the concentration at half of the fitted maximal effect. The gist of the method: (§2)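 Each value comes from one timepoint of a single continuous run in which HEK293 cells with CellTox Green were exposed to compound for up to 40 h at 37 C, dye fluorescence rising with cell death.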
The nature of experiment [4]: qHTS RealTime-Glo MT Cell Viability Assay in HepG2 cells - 16 hour (AID 1224885). Further: nearly all actives have a fitted effect of over 50% in size. Further: potency means the concentration at half of the fitted maximal effect. Put shortly: (§3)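 Luminescence read-out: viable HepG2 cells reduce a prosubstrate to a NanoLuc substrate, giving a signal proportional to live cell number. Reads taken at 0, 8, 16, 24, 32 and 40 h of compound exposure at 37 C.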
Experiment [5] can be described thus: qHTS RealTime-Glo MT Cell Viability Assay in HEK293 cells - 24 hour (AID 1224886). Further: nearly all actives have a fitted effect of over 50% in size. Further: potency means the concentration at half of the fitted maximal effect. Put shortly:
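Nonlytic real-time viability readout: viable cells convert prosubstrate to NanoLuc substrate, giving luminescence proportional to live cell number. HEK293, 600 cells/well, compound added after 5 h, continuous culture at 37 C.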
(In general: In qHTS, concentration-response curves come from the screen itself.)

The nature of experiment [6]: qHTS RealTime-Glo MT Cell Viability Assay in HEK293 cells - 8 hour (AID 1224887). Further: nearly all actives have a fitted effect of over 50% in size. Further: potency means the concentration at half of the fitted maximal effect. Put shortly:
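qHTS format; HEK293 cells with NanoLuc/prosubstrate reagent, 37 C/5% CO2 for 5 h pre-dosing; compounds 23 nL in DMSO; luminescence at each time point reflects viable cells.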

The nature of experiment [7]: A CellTox Green Cytotoxicity Assay to monitor cytotoxicity in HEK293 cells - 16 hour (AID 1224888). Further: nearly all actives have a fitted effect of over 35% in size. Further: potency means the concentration at half of the fitted maximal effect. The gist of the method:
as §2

A short description of experiment [8]: qHTS RealTime-Glo MT Cell Viability Assay in HepG2 cells - 0 hour (AID 1224889). Further: nearly all actives have a fitted effect of over 50% in size. Put shortly:
as §3

Experiment [9] is described as follows: A CellTox Green Cytotoxicity Assay to monitor cytotoxicity in HepG2 cells - 8 hour (AID 1224890). Further: nearly all actives have a fitted effect of over 45% in size. Further: potency means the concentration at half of the fitted maximal effect. The gist of the method: as §1
Experiment [10] in a line: qHTS assay to identify small molecule antagonists of the estrogen receptor alpha (ER-alpha) signaling pathway using the BG1 cell line in the presence of 0.1 nM 17-beta-estradiol - cell viability counter screen (AID 1259241). Further: nearly all actives have a fitted effect of over 40% in size. Further: potency means the concentration at half of the fitted maximal effect. Put shortly:
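Cytotoxicity counter-screen: live-cell protease activity measured by fluorescence (30 min reagent step) in the same wells. Cells were VM7Luc4E2 with endogenous ER-alpha and ERE-driven luciferase, treated 22 hr at 37C alongside 0.1 nM 17beta-estradiol final.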

Experiment [11] is described as follows: qHTS assay to identify small molecule antagonists of the androgen receptor (AR) signaling pathway using the MDA cell line in the presence of 0.5 nM R1881 - cell viability counter screen (AID 1259242). Further: nearly all actives have a fitted effect of over 45% in size. Further: potency means the concentration at half of the fitted maximal effect. The gist of the method:
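Fluorescence from CellTiter-Fluor, which reports protease activity of live cells, was read 30 min after reagent addition to MDA-kb2 cells that had been incubated 16 hr with compound and 0.5 nM R1881.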

The target of experiment [12] is Estrogen receptor (Homo sapiens) (UniProt P03372). Kind of experiment: qHTS assay to identify small molecule antagonists of the estrogen receptor alpha (ER-alpha) signaling pathway using the BG1 cell line in the presence of 0.1 nM 17-beta-estradiol (AID 1259244). Further: nearly all actives have a fitted effect of over 50% in size. Further: potency means the concentration at half of the fitted maximal effect. The gist of the method:
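Quantitative high-throughput screen in VM7Luc4E2 cells: compound plus 0.1 nM E2 (final), 22 h, 37C, 5% CO2; ONE-Glo added, 30 min room temperature, luminescence measured.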

A short description of experiment [13]: qHTS assay to identify small molecule HDAC inhibitors (AID 1259364). Further: nearly all actives have a fitted effect of over 45% in size. Further: potency means the concentration at half of the fitted maximal effect. Put shortly:
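Endogenous HDAC class I/II activity was measured in wild-type HCT-116 cells by HDAC-Glo luminescence after 2 h compound treatment.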

A short description of experiment [14]: qHTS assay to identify small molecule HDAC inhibitors - cell viability counter screen (AID 1259365). Further: nearly all actives have a fitted effect of over 50% in size. Further: potency means the concentration at half of the fitted maximal effect. Put shortly:
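CellTiter-Glo luminescence (30 min, room temperature) reported viability after a 2 h compound exposure at 37 C. Cells: wild-type HCT-116, 1,500 per well, seeded the night before.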

Experiment [15] is described as follows: qHTS assay to identify small molecule antagonists of the sonic hedgehog signaling (Shh) pathway - cell viability counter screen (AID 1259367). Further: nearly all actives have a fitted effect of over 55% in size. Further: potency means the concentration at half of the fitted maximal effect. The gist of the method: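 Using CellTiter-Fluor, viability of Gli1-Luc reporter 3T3 cells is read by fluorescence in the wells used for the Shh luciferase assay. Treatment lasts 23 hr with conditioned medium, then reagent 1 hr at 37C.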

The nature of experiment [16]: qHTS assay to identify small molecule agonists of the sonic hedgehog signaling (Shh) pathway (AID 1259368; calls by dose curve;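 further: NIH/3T3-derived 3T3Gli1-Luc cells carrying a stable Gli1-driven firefly luciferase reporter; series mostly up to about 92 µM; nearly all actives have a fitted effect of over 15% in size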). Put shortly: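 Luminescent signal was taken as a measure of Gli1-controlled luciferase expression in stably transfected NIH/3T3-derived cells that had been treated for 24 hr with compounds delivered in DMSO.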
Experiment [17] in a line: qHTS assay to identify small molecule antagonists of the sonic hedgehog signaling (Shh) pathway (AID 1259369; calls by dose curve; further: nearly all actives have a fitted effect of over 45% in size; further: potency means the concentration at half of the fitted maximal effect). Put shortly: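 Screening used 3T3Gli1-Luc cells at 2,000 per well, compounds delivered in DMSO, and conditioned medium as agonist stimulus; plates incubated 24hr at 37 C and 5% CO2 before a 30min luciferase step.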
Experiment [18] is described as follows: qHTS assay to identify small molecule agonists of the sonic hedgehog signaling (Shh) pathway - cell viability counter screen (AID 1259366). Further: nearly all actives have a fitted effect of over 50% in size. The gist of the method: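 Cytotoxicity counter screen: CellTiter-Fluor reagent added after 23 h compound exposure, then 1 h at 37C and fluorescence read. Cells were 3T3 Gli1-Luc, seeded 2,000 per well and dosed 4 h post-plating.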

A number with no mark means an inactive call. Results filed as inconclusive are left out. Activity calls are given as the source filed them. Unless noted, the call rests on the fitted dose curve; in most records, active means well fitted curve in the direction sought with a large enough effect in the repeat runs; inconclusive means weak or mixed curves; inactive means no such curve, though single readings can be large; an effect the other way counts as inactive or inconclusive.

Chain of Estrogen receptor (Homo sapiens) (P03372 whole entry, looked up): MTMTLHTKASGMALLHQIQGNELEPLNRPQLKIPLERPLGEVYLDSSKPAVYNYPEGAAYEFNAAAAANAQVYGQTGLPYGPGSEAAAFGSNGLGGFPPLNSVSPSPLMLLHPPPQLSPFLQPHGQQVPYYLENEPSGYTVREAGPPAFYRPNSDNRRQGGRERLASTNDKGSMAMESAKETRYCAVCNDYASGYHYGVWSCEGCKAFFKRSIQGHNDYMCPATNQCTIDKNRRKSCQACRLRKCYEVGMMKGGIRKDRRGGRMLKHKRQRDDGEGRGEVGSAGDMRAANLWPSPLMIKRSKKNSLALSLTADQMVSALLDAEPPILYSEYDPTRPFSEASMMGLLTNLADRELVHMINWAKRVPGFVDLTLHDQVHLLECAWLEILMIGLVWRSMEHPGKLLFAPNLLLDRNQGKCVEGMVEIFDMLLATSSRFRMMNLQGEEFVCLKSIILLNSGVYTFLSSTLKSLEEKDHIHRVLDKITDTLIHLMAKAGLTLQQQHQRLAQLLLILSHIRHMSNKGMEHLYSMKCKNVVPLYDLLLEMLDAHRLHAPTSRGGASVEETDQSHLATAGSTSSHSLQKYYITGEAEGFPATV

As for `CC(=O)CC(=O)Nc1ccc(S(=O)(=O)O)cc1`, the Potency entry in experiment [1], in experiment [2], in experiment [3], in experiment [4], in experiment [5] and in [6] was “inactive” in each case. Further, the Potency result in experiment [7], in [8], in experiment [9], in [10], in experiment [11] and in experiment [12] was “inactive” throughout. The Potency result in experiment [13], in experiment [14], in experiment [15], in experiment [16] and in experiment [17] was “inactive” throughout.

Consider `O=c1oc2cc(O)ccc2c2oc3cc(O)ccc3c12`, for which the Potency result in [1], in experiment [2], in [3], in experiment [4], in [7] and in experiment [8] was “inactive” in each case. The Potency result in experiment [9], in experiment [10], in experiment [11] and in experiment [15] was “inactive” in each case. For the same molecule, the Potency in experiment [5] is 21 µM (active); in experiment [6], 16.7 µM (active); in experiment [13], 9.29 µM (active); in experiment [17] it was 13.1 µM (active).

`Cc1c(C)c([N+](=O)[O-])c(C(C)(C)C)c([N+](=O)[O-])c1C`: the Potency entry in experiment [1], in [2], in experiment [3], in experiment [4], in experiment [5] and in experiment [6] was “inactive” in each case. For the same molecule, the Potency result in experiment [7], in experiment [8], in [9], in [10], in experiment [11] and in experiment [12] was “inactive” each time. The Potency result in experiment [14], in experiment [18], in [15], in experiment [16] and in experiment [17] was “inactive” in each case.

Turning to `CCc1ccc(Br)cc1`, the Potency result in experiment [1], in experiment [2], in [3], in experiment [4], in experiment [5] and in experiment [6] was “inactive” in each case. Besides, the Potency result in [7], in experiment [8], in experiment [9], in [10], in experiment [11] and in experiment [12] was “inactive” throughout. For the same molecule, the Potency result in experiment [14], in [18], in experiment [15], in experiment [16] and in experiment [17] was “inactive” throughout.

As to `c1cnccn1`, the Potency entry in [1], in experiment [2], in [3], in experiment [4], in [5] and in [6] was “inactive” in each case. Also, the Potency entry in [7], in experiment [9], in experiment [10], in experiment [11], in experiment [12] and in experiment [13] was “inactive” in each case. Besides, the Potency result in experiment [14], in [15], in [16] and in experiment [17] was “inactive” throughout.

Turning to `O=C(O)c1cc(O)c2ccccc2c1O`, the Potency result in experiment [1], in [3], in [7], in experiment [9] and in experiment [16] was “inactive” in each case. The Potency in experiment [2] was 24.5 µM (active); in experiment [4], 19.5 µM (active); in experiment [5], 43.6 µM (active); in [6] it was 17.4 µM (active); in experiment [10] it was 34.4 µM (active); in experiment [11] it was 54.5 µM (active). For the same molecule, the Potency in experiment [12] was 27.3 µM (active); in [14] it was 21.7 µM (active); in experiment [15], 13.7 µM (active); in experiment [17] it was 1.72 µM (active).

On to `CCCC(=O)OCCc1ccccc1`, for which the Potency in [1] is 38.9 µM (active); in [2] it was 43.6 µM (active); in experiment [3], 38.9 µM (active); in experiment [7], 43.6 µM (active); in experiment [9], 43.6 µM (active). Besides, the Potency entry in experiment [4], in experiment [5], in experiment [6], in experiment [8], in [10] and in [11] was “inactive” each time. In addition, the Potency result in experiment [13], in experiment [14], in [18], in experiment [15], in experiment [16] and in [17] was “inactive” in each case.

Source of the values: PubChem BioAssay (Tox21).
